Test results as given in PubChem BioAssay AID1779 (Sanford-Burnham Center for Chemical Genomics, 2009).
About 160 (0.055%) of roughly 290,000 compounds were called active. This excerpt belongs to a sample that is enriched for actives. Values without a mark were called inactive. Cut-off read from the data, not from the text of the source: active = inhibition above about 50%; inactive = the rest.

Target: Tyrosine-protein phosphatase non-receptor type 22 (Homo sapiens) (UniProt Q9Y2R2)
Assay: PTPN22 lymphoid phosphatase activity blockers – biochemical, fluorescence intensity, uHTS (AID 1779);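 note: plate controls were vehicle with enzyme for no effect and no enzyme for full effect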
Settings: recombinant LYP phosphatase, at 11.5 µM, active compounds read high

Tyrosine-protein phosphatase non-receptor type 22 (Homo sapiens), sequence (Q9Y2R2 whole entry, looked up): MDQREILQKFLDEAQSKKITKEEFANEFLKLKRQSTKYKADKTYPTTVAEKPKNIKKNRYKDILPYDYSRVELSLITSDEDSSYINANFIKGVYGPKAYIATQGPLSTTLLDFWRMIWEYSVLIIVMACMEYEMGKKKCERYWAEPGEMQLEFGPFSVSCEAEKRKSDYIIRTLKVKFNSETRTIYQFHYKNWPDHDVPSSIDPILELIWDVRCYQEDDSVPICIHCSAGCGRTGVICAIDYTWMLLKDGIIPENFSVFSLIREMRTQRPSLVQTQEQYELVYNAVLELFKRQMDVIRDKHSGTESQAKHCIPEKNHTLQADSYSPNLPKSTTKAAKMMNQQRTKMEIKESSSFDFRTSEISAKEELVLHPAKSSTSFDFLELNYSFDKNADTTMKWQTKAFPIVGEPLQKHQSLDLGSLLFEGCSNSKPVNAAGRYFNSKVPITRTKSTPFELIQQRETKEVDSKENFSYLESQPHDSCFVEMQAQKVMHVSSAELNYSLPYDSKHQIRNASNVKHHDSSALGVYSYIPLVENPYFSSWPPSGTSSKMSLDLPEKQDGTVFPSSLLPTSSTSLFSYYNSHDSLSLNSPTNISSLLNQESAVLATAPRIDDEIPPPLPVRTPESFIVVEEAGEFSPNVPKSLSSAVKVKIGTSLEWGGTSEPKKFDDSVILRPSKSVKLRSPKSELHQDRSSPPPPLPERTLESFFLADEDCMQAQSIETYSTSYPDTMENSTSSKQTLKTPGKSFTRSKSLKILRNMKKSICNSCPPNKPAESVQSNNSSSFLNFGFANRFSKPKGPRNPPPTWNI

Row | Structure (SMILES) | inhibition
1 | COc1cc(=O)n(C)c2cc(N(C)C)ccc12 | -9.9%
2 | O=C(O)C1CCCCC1C(=O)Nc1ccc(Cl)cc1 (stereo unspecified) | -1.6%
3 | Cc1ccc(C(=O)COC(=O)c2cc(=O)[nH]c3ccccc23)cc1 | -5.1%
4 | O=S(=O)(/C=C/c1ccccc1)NC1CCCCCCC1 | -7.9%
5 | NC(=O)c1nc(-c2cccs2)nc2c1[nH]c(=O)n2-c1ccc(F)cc1 | -3.8%
6 | N#C/C(=C\c1ccccc1O)C(=O)Nc1cccnc1 | -9%
7 | O=C(CC1C(=O)N(Cc2ccccc2)C(=S)N1CCN1CCOCC1)Nc1ccc(F)cc1 (stereo unspecified) | 74.9% (active)
8 | O=C(c1cc2cc(F)ccc2[nH]1)N1CCN(C(=O)c2ccco2)CC1 | 95.1% (active)
9 | COc1ccc(OC(C)C(=O)N2CCC(C)CC2)cc1 (stereo unspecified) | -5.6%
10 | CCN(CCO)Cc1csc2ccc(Cl)cc12 | -3.3%
11 | COc1ccc(N2CCN(CCOc3ccc4c(C)cc(=O)oc4c3)CC2)cc1 | 67.7% (active)
12 | Cc1cnc2cc(Cl)c(Cl)cc2n1 | -3.4%
13 | O=C(CN1C(=O)NC2(CCc3ccccc3C2)C1=O)Nc1ccc(F)cc1 (stereo unspecified) | 2%
14 | COc1ccccc1CC(=O)Nc1ccc(S(=O)(=O)N2CCN(C)CC2)cc1 | -10.4%
15 | COC(=O)C1=NN(C(=O)c2ccc(Br)cc2)C(O)(C(C)(C)C)C1 (stereo unspecified) | -3.5%
16 | Cc1cc(NC(=O)Nc2ccc(Cl)cc2)no1 | -8.1%
17 | O=C(N/N=C/c1ccccn1)c1ccc(Cl)c(Cl)c1 | 72% (active)
18 | CCCCN(C)CCC(=O)Nc1ccc2c(c1)CCC2 | -2.9%
19 | COc1ccc(/C=N\NC(=O)COc2ccccc2)c(C(=O)O)c1OC | 2.3%
20 | Cc1c(Cl)cccc1NC(=S)N=Nc1c(O)n(CN2CCOCC2)c2ccccc12 | -0.8%
21 | Cc1cc(N2CCOCC2)nc(SCc2ccc(Cl)cc2Cl)n1 | -4.6%
22 | OCCC1CN(Cc2cccn2-c2ncccn2)CCN1C1CCCC1 (stereo unspecified) | -9.8%
23 | COc1ccc(NC(=S)N(CCN(C)C)C(C)c2ccncc2)cc1Cl (stereo unspecified) | -7.3%
24 | Cc1ccc(/C(O)=C2/C(=O)C(=O)N(CCN3CCOCC3)C2c2cccnc2)cc1 (stereo unspecified) | -3.8%

Row | Structure (SMILES) | inhibition
25 | CCc1ccc(OCc2nnc(SCC(=O)NC3CCCCC3)o2)cc1 | -6.8%
26 | C=CCc1ccc(OC)c(OC)c1 | -8.6%
27 | O=C(c1c(F)cccc1F)N1CCC(O)(c2cccnc2)CC1 | -8.4%
28 | CCN(CCCNC(=O)C1CCN(S(=O)(=O)c2cccc3nonc23)CC1)Cc1ccccc1 | -4.7%
29 | CN(C)S(=O)(=O)N1CCN(S(=O)(=O)c2ccc3ccccc3c2)CC1 | 71.6% (active)
30 | Cc1cccc(NC(=O)CN2C(=O)/C(=C3\SC(=S)N(CC4CCCO4)C3=O)c3ccccc32)c1 (stereo unspecified) | -7.3%
31 | Cc1cc(C(=O)NCCCN2CCCC2=O)cs1 | 75.4% (active)
32 | CCC1CCCCN1CCCNC(=O)c1ccc(CS(=O)(=O)Cc2ccc(Cl)cc2)o1 (stereo unspecified) | -7.2%
33 | CCc1cc(-c2n[nH]c(=S)n2CC(C)C)cs1 | 5.1%
34 | CC1=NN(c2ccccc2)C(=O)/C1=C\C=C1\N(C)c2ccccc2C1(C)C | 6.4%
35 | COc1cc(/C=C(\C#N)C(=O)Nc2cccc(C(=O)O)c2)ccc1OCc1ccc(Cl)cc1 | 15%
36 | O=C(Nc1ccccc1)C1=C[C@@H](C2CCCCC2)C[C@@H](OCCCCO)O1 | 2.1%
37 | Cc1cc(NC(=O)COC(=O)COc2ccc(Cl)cc2C)c([N+](=O)[O-])cc1C | 5.9%
38 | Cc1cc2nc(Cl)c(Cl)nc2cc1C | -2.6%
39 | COc1ccc(S(=O)(=O)Nc2nccs2)cc1OC | -10.2%
40 | CCOC(=O)NC(=O)C(=CNc1ccc(C)cc1)C(=O)NC(=O)OCC | 57.4% (active)
41 | O=[N+]([O-])c1cc(Br)cc(/C=N/n2cnnc2)c1O | 76.8% (active)
42 | Cn1c(SCC(=O)N2CCN(c3ccccc3)CC2)nnc1-c1cc2ccccc2o1 | 79.7% (active)
43 | COc1ccc(S(=O)(=O)N2CCc3ccccc32)cc1C(=O)OCc1c(C)noc1C | 1%
44 | COc1ccccc1CNC(=O)c1cc2sccc2n1C | -5.5%
45 | Cc1nn(Cc2cccc(C(=O)NC34CC5CC(CC(C5)C3)C4)c2)c(C)c1Br | 94.4% (active)
46 | FC(F)(F)c1cc(Cl)c2nnc(-c3cccnc3)n2c1 | -4.4%
47 | N#C/C(=C\c1ccc(OCc2ccccc2)cc1)C(=O)Nc1ccc(C(=O)O)cc1 | 3%
48 | c1ccc(-c2cc(N3CCOCC3)nc3ccccc23)cc1 | 2.6%

Row | Structure (SMILES) | inhibition
49 | O=C(c1ccc2c(c1)OCO2)N1CCC2(CC1)Oc1ccc(Cl)cc1C(=O)C21CC(c2ccccc2)=NO1 (stereo unspecified) | 5.7%
50 | CC(=O)Nc1ccc(SCC(=O)Nc2ccc(Cl)cn2)cc1 | 77.1% (active)
51 | O=C(COC(=O)c1ccccc1F)c1ccc(-n2nncc2-c2ccco2)cc1 | -3.3%
52 | Cc1cc(C)cc(Cn2ncc(Cl)c(Cl)c2=O)c1 | -5.9%
53 | COc1ccc(NC(=O)CC#N)cc1OC | 0.1%
54 | COc1ccc(C2CC(c3cccs3)=NN2C(=O)CSc2nncn2C)cc1OC (stereo unspecified) | 7.7%
55 | CC(=O)NCCNC(=O)CNC(=O)c1ccc(Cl)cc1 | -1.1%
56 | O=C(NC1CCCCC1)C(c1ccccc1)N1CCc2ccccc21 (stereo unspecified) | 3%
57 | CN1CCN(c2ccccc2NC(=O)Cc2ccc(Cl)cc2)CC1 | -9.1%
58 | COc1ccc(OCC(=O)Nc2ccccc2OC(F)F)cc1 | -1.4%
59 | CC(C)(C)S(=O)(=O)c1cnc(N2CCCCC2)nc1N | -1.3%
60 | COc1ccc2c(OC)cc(=O)n(C)c2c1 | 59.6% (active)
61 | Cc1cc(=O)oc2cc(OCCSCCN3CCOCC3)ccc12 | -5.9%
62 | Cc1ccc(NC(=Nc2ccc(Br)cc2)N2CCOCC2)cc1C | -2.9%
63 | Cc1ccc(NC(=O)C2CCCN2C(=O)NC2CCCCC2)cc1C (stereo unspecified) | -7%
64 | COCCn1nnnc1C(c1cccc(C(F)(F)F)c1)N1CCOCC1 (stereo unspecified) | -7%
65 | O=C(NCc1ccccc1)C(c1ccccc1F)N(CC1CCCO1)C(=O)c1ccccn1 (stereo unspecified) | -7.1%
66 | S=c1[nH]c(-c2ccc(Cl)cc2)cs1 | 74.6% (active)
67 | NC(=O)C(c1cccc(Cl)c1)c1ncc(C(F)(F)F)cc1Cl (stereo unspecified) | -10.5%
68 | Cc1ccc(S(=O)(=O)c2nc(-c3ccccc3)oc2NCCCN2CCOCC2)cc1 | 3.6%
69 | COc1ccc(S(=O)(=O)N2CCCCCC2)cc1C(=O)OCc1c(C)noc1C | 50.5% (active)
70 | CC(=O)NNc1ncnc2c1cnn2-c1ccccc1 | 1.3%
71 | Cc1nc2c(c(=O)n1Cc1ccccc1Cl)c1nc3ccccc3nc1n2Cc1ccco1 | -4.4%
72 | COc1cc(OC)cc(C(=O)NCCN2C(=O)S/C(=C\c3cccs3)C2=O)c1 | 0.8%

Row | Structure (SMILES) | inhibition
73 | Cc1ccc(N2C(=O)c3ccc(C(=O)O)cc3C2=O)cc1C | -1.9%
74 | CCOC(=O)c1sc2nc3c(SCC(=O)O)cc(C(=O)c4cc(F)ccc4O)cn3c(=O)c2c1C | 5.2%
75 | CCOC(=O)NC(=O)C(=CNc1cccc(C)c1)C(=O)NC(=O)OCC | -4.7%
76 | COc1ccc(N(CC(=O)NC(C)C)C(=O)CCC(=O)Nc2ccccn2)cc1 | 67.8% (active)
77 | CCOC(=O)C1=NN(C(=O)c2cccc(Br)c2)C(O)(C(C)(C)C)C1 (stereo unspecified) | -3.2%
78 | Cc1ccccc1Cc1c(C)nc2ncnn2c1C | -9%
79 | COc1cc(/C=C2\SC(=O)N(Cc3ccc(Cl)cc3)C2=O)cc([N+](=O)[O-])c1O | 33%
80 | O=C(c1ccccc1)N1CCN(C(=O)c2cccnc2)CC1 | -0.5%
81 | CS(=O)(=O)N(CC(=O)N1CCN(c2cccc(Cl)c2)CC1)c1cccc(F)c1 | 4.5%
82 | CCSc1nnc(NC(=O)C2CC=CCC2C(=O)O)s1 (stereo unspecified) | 0.6%
83 | O=C(Cc1cccs1)N1CCN(c2ccc(F)cc2)CC1 | -8.1%
84 | O=C(O)C1CCCCC1C(=O)Nc1ccc(F)c(F)c1 (stereo unspecified) | 51.4% (active)
85 | COC(=O)C(C(=O)NCC1CCCO1)C1CCCC1 (stereo unspecified) | -6.5%
86 | COc1cccc(C2C(C(=O)c3cc4ccccc4o3)=C(O)C(=O)N2c2cc(C)on2)c1 (stereo unspecified) | -8%
87 | O=C(c1cccs1)c1no[n+]([O-])c1C(=O)c1cccs1 | 55.5% (active)
88 | CSc1nsc(SCC(=O)Nc2cccc(C(=O)O)c2)n1 | -1.3%
89 | CCOC(=O)c1sc2nc3c(SCCC#N)cc(C(=O)c4cc(F)ccc4O)cn3c(=O)c2c1C | 1.4%
90 | CCOc1ccc(NC(=O)CN(c2ccc(C)cc2)S(=O)(=O)c2c(C)nn(C)c2C)cc1 | -8.4%
91 | Cc1nn(Cc2cccc(C(=O)NCC(C)C)c2)c(C)c1Br | -3.3%
92 | O=C(COc1ccc(/C=N/NC(=O)c2ccc(O)cc2)cc1)Nc1cccc([N+](=O)[O-])c1 | 56.7% (active)
93 | O=C(COc1ccc(/C=N/NC(=O)c2ccncc2)cc1)Nc1cccc([N+](=O)[O-])c1 | -3.3%
94 | COc1ccc(C(CC(=O)N2CCCCC2)c2c(OC)cc(OC)c3ccc(=O)oc23)cc1 (stereo unspecified) | -2.3%
95 | N#C/C(=C\c1ccc(OCc2ccc(F)cc2)cc1)C(=O)Nc1cccc(C(=O)O)c1 | 5.5%
96 | Cc1ccc(OCc2cc(C(=O)NC3CCOC3)no2)cc1C (stereo unspecified) | -2.1%
